Measurements from PubChem BioAssay AID1159580 (chemical genetic matrix, 2015).
Values joined by “and” are separate entries in the source; they are usually repeats but may differ in a detail not shown here. Identical values can stand only once. In all, about 5,500 compounds went through this assay and about 2,000 (36%) were called active. Inconclusive results (about 18%) are left out. Cut-off read from the data, not from the text of the source: active = normalized growth mostly below about 0.91 (no sharp cut-off); inconclusive = no clear call, values can overlap the other calls; inactive = mostly above about 0.92. The list shows a part of the results.

Experiment: chemical genetic growth profiling, strain panel (AID 1159580);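 note: tested at 20 µM; growth read once vehicle control cultures reached saturation at 30 °C; 1 = growth at the plate median or of vehicle wells; lower values mean less growth of the strain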
Conditions: S. cerevisiae deletion strains, growth OD

Measured: normalized growth

CCN(CC)CCNc1ccc(CO)c2sc3ccccc3c(=O)c12
inactive: locus YAL013W, strain DEP1, hits give low values 1.01 | locus YAL021C, strain ccr4, hits give low values 0.994 | locus YAL026C, strain drs2, hits give low values 0.999 | locus YAL030W, strain snc1, hits give low values 1.01 | locus YBL061C, strain skt5, hits give low values 1 | locus YBR009C, strain hhf1, hits give low values 1.01 | locus YBR021W, strain FUR4, hits give low values 0.955 | locus YBR023C, strain chs3, hits give low values 1 | locus YBR171W, strain sec66, hits give low values 1.02 | locus YBR229C, strain ROT2, hits give low values 1 | locus YBR231C, strain swc5, hits give low values 1 | locus YBR279W, strain paf1, hits give low values 1 | locus YCL011C, strain gbp2, hits give low values 1 | locus YCL016C, strain dcc1, hits give low values 1 | locus YCL029C, strain bik1, hits give low values 1.01 | locus YCL069W, strain vba3, hits give low values 1.01 | locus YCR088W, strain abp1, hits give low values 1.01 | locus YDL005C, strain med2, hits give low values 1.01 | locus YDL035C, strain GPR1, hits give low values 0.992 | locus YDL040C, strain nat1, hits give low values 0.993 | locus YDL074C, strain BRE1, hits give low values 0.948 | locus YDL101C, strain DUN1, hits give low values 0.979 | locus YDL134C, strain PPH21, hits give low values 0.996 | locus YDL185W, strain tfp1, hits give low values 1 | locus YDL192W, strain arf1, hits give low values 1.01 | locus YDR001C, strain nth1, hits give low values 1.01 | locus YDR069C, strain doa4, hits give low values 1.01 | locus YDR101C, strain arx1, hits give low values 1 | locus YDR137W, strain rgp1, hits give low values 0.894 | locus YDR150W, strain NUM1, hits give low values 1 | locus YDR159W, strain sac3, hits give low values 1 | locus YDR162C, strain NBP2, hits give low values 0.969 | locus YDR195W, strain ref2 1.07 | locus YDR297W, strain sur2, hits give low values 1.01 | locus YDR318W, strain mcm21, hits give low values 1 | locus YDR334W, strain swr1, hits give low values 1 | locus YDR335W, strain msn5, hits give low values 1.02 | locus YDR388W, hits give low values 1.01 | locus YDR392W, strain spt3, hits give low values 0.999 | locus YDR502C, strain sam2, hits give low values 0.961 | locus YEL003W, strain gim4, hits give low values 1.01 | locus YEL037C, strain rad23, hits give low values 1.01 | locus YEL061C, strain CIN8 (second series), hits give low values 0.999 | locus YEL061C, strain CIN8, hits give low values 0.999 | locus YER015W, strain faa2, hits give low values 1 | locus YER016W, strain bim1, hits give low values 0.99 | locus YER110C, hits give low values 1.02 | locus YER111C, strain swi4, hits give low values 1 | locus YER155C, strain BEM2 (second series), hits give low values 0.972 | locus YER155C, strain BEM2, hits give low values 1.03 | locus YER167W, strain BCK2, hits give low values 1 | locus YFR010W, strain ubp6, hits give low values 0.999 | locus YGL078C, strain dbp3, hits give low values 1.01 | locus YGL086W, strain mad1, hits give low values 1 | locus YGL167C, strain pmr1, hits give low values 1.01 | locus YGL173C, strain kem1, hits give low values 1.01 | locus YGL227W, strain vid30, hits give low values 0.989 | locus YGL240W, strain doc1, hits give low values 1.01 | locus YGL248W, strain PDE1, hits give low values 1 | locus YGL253W, strain hxk2, hits give low values 1.01 | locus YGR078C, strain PAC10, hits give low values 0.975 | locus YGR135W, strain pre9, hits give low values 0.971 | locus YGR229C, strain SMI1, hits give low values 0.998 | locus YGR252W, strain gcn5, hits give low values 0.918 | locus YHR013C, strain ard1, hits give low values 1.01 | locus YHR027C, strain rpn1, hits give low values 1.01 | locus YHR030C, strain SLT2, hits give low values 1.01 | locus YHR079C, strain IRE1 (second series), hits give low values 1.01 | locus YHR079C, strain IRE1, hits give low values 1.01 | locus YHR094C, strain hxt1, hits give low values 1.02 | locus YHR129C, strain ARP1, hits give low values 0.995 | locus YHR142W, strain chs7, hits give low values 1.01 | locus YHR200W, strain rpn10, hits give low values 1.02 | locus YIL066C, strain RNR3, hits give low values 0.968 | locus YIL073C, strain SPO22, hits give low values 1.18 | locus YIL125W, strain kgd1, hits give low values 1.01 | locus YIR030C, strain dcg1, hits give low values 1.02 | locus YJL092W, strain hpr5, hits give low values 1 | locus YJL095W, strain BCK1 (second series), hits give low values 1.01 | locus YJL095W, strain BCK1, hits give low values 0.952 and 1.02 | locus YJL115W, strain asf1, hits give low values 1.03 | locus YJL129C, strain trk1, hits give low values 1 | locus YJL134W, strain LCB3, hits give low values 1 | locus YJL154C, strain vps35, hits give low values 1.01 | locus YJL164C, strain tpk1, hits give low values 1.01 | locus YJL166W, strain qcr8, hits give low values 1.02 | locus YJL168C, strain set2, hits give low values 1.02 | locus YJL187C, strain SWE1 (second series), hits give low values 0.986 | locus YJL187C, strain SWE1, hits give low values 1 | locus YJR043C, strain POL32, hits give low values 1 | locus YJR066W, strain TOR1, hits give low values 0.949
